Laboratory results reported in PMC4336329 (PLoS ONE, 2015).
Hit rate of the full screen: of about 310,000 compounds, about 14,000 (4.5%) showed an effect of 50% or more. Effects have a minus sign here. Only a selection was taken, and strong results are over-represented in it overall.

The compounds below were run against human ether-à-go-go-related gene (hERG) potassium channel (human, UniProt Q12809) (assay: primary screen, population patch clamp on CHO cells stably expressing hERG; higher = less effect of the substance).
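Further: peak tail current of the secondary pulse compared with the same well before compound.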

human ether-à-go-go-related gene (hERG) potassium channel, sequence (Q12809 whole entry, looked up): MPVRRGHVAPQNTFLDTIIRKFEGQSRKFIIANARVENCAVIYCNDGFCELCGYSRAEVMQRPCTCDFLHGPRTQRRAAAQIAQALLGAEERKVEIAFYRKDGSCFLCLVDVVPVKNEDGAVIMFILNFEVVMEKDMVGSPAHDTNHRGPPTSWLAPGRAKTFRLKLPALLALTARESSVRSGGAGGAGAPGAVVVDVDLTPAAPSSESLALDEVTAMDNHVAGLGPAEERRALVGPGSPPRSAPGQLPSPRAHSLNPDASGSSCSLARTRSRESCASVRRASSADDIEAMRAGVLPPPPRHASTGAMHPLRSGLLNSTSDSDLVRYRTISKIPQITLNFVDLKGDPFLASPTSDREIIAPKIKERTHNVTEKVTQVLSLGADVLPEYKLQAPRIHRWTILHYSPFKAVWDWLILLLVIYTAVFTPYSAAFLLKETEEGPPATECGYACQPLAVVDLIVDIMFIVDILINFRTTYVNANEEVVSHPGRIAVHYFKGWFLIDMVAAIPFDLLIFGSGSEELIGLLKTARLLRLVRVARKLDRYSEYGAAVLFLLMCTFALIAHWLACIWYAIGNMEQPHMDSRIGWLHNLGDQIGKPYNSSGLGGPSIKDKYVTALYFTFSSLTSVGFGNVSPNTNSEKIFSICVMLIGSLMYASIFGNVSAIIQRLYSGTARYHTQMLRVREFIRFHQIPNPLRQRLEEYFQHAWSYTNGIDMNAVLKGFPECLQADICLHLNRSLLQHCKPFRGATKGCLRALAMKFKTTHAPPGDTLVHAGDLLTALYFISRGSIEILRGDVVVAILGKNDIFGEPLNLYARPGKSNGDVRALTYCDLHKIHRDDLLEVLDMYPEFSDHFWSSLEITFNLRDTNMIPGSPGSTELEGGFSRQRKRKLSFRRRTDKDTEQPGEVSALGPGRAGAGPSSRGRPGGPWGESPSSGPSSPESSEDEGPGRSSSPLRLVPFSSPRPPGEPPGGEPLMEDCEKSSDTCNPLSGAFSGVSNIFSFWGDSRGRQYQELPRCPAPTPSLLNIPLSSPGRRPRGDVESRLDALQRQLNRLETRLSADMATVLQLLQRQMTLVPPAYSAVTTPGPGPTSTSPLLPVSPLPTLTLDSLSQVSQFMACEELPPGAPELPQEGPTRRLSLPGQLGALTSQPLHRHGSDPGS

SMILES	hERG current change (%, negative = inhibition) at 10uM
CCCC(=O)N1CCN(c2nnc(-c3ccccc3)c3ccccc23)CC1	-45.4%
CCCCCCCCNC(=O)c1cccnc1SCC(=O)Nc1ccccc1OC	2.4%
Cc1cc(S(=O)(=O)NCC(c2ccc(F)cc2)N2CCN(C)CC2)ccc1F (stereo not drawn)	-68.4%
CCCCOc1ccc(-n2nc(C)cc2C)nn1	-16.3%
O=C(Nc1cc(S(=O)(=O)N2CCCCC2)ccc1Cl)c1ccc(F)cc1	-8.99%
Br.c1ccc(-c2cc3n(c2)CCc2ccccc2-3)cc1	4.17%
COc1ccc(Cl)cc1Nc1nc(-c2cccnc2)cs1	5.19%
C=CCn1c(COc2ccc(OC)cc2)nnc1SCn1nnc2ccccc2c1=O	-27.1%
COc1ccccc1C(=O)NCC(=O)Nc1ccccc1	5.97%
Cc1ccc2nc(N3C(=O)C(O)=C(C(=O)c4ccc(C)o4)C3c3ccco3)sc2c1 (stereo not drawn)	12.8%
O=C(NCc1ccccc1Cl)C1CCCN(c2ncnc3c2nc2n3CCCCC2)C1 (stereo not drawn)	-60.8%
C=CCc1ccc(OCc2ccc(C(=O)OC)o2)c(OC)c1	-12.1%
C(=C\c1ccccc1)/C=N/N1CCN(Cc2ccccc2)CC1	1.45%
O=C(O)c1cccc(N2C(=O)Nc3ccccc3N2O)c1	10.2%
COc1ccc(NC(=O)c2ccccc2NC(=O)CN2CCCCCC2)cc1	8.82%
N#C/C(=C\c1ccc(N2CCOCC2)o1)C(=O)NCC1CCCO1 (stereo not drawn)	-0.262%
O=C(CSc1nc2c(sc3ccccc32)c(=O)n1Cc1ccccc1)NCC1CCCO1 (stereo not drawn)	16.8%
O=C(CC1N=C2c3ccccc3N=C(SCc3ccc(F)cc3)N2C1=O)NCc1ccco1 (stereo not drawn)	-73.9%
NNc1nc2cc3c(cc2s1)OCCO3	14.1%
CCOC(=O)c1c(C)[nH]c(C)c1S(=O)(=O)NCC1CCN(Cc2ccc(C)cc2)CC1	-60.2%
O=C(O)c1cccc(S(=O)(=O)N2CC=C(c3ccccc3)CC2)c1	-4.64%
O=C(CCCN1C(=O)c2ccccc2C1=O)Nc1ccc(S(=O)(=O)N2CCCCC2)cc1	-28.8%

SMILES	hERG current change (%, negative = inhibition) at 10uM
O=C(CN1CCN(CC(=O)Nc2ccccc2Cl)CC1)Nc1ccc2c(c1)OCCO2	-68.7%
Cc1cc(NC(=O)CSc2nc3ccsc3c(=O)n2NC(=O)c2ccccc2)no1	-1.69%
CCn1c(=O)cc(SCC(=O)NCCC2=CCCCC2)c2ccccc21	-6.46%
CN(C)CCn1c2c(c(SCC(=O)Nc3ccccc3)nc1=O)CCCC2	-26.7%
COc1ccc([C@H]2CC(=O)C=C(c3cccc(C#N)c3)C2)cc1	-72.3%
CN1C(=O)S/C(=C/c2cccnc2)C1=O	-0.904%
CCc1nnc(NC(=O)CCC(=O)NC2CCCCC2)s1	15.8%
CN1CCN(c2nc(NCCOC34CC5CC(CC(C5)C3)C4)nc(OCC(F)(F)F)n2)CC1	-60.8%
COc1cccc(CC2(CO)CCN(Cc3ccc4cccc(F)c4n3)CC2)c1	-64.4%
CCc1ccc(NC(=O)CSc2nnnn2-c2cccnc2)cc1	-15.4%
C=CCc1ccc(OCCn2nnc3ccccc32)c(OC)c1	-12.8%
COc1ccc(N/C(C)=C2/C(=O)C(=O)N(CCO)C2c2ccc([N+](=O)[O-])cc2)cc1 (stereo not drawn)	-67.3%
N#CCc1cc2ccc3cccc4ccc(c1)c2c34	16.2%
COc1ccc(NC(C)=O)cc1CNC(=O)CN1CCOCC1	19.1%
CC(C)C(=O)Nc1ccc2c(c1)C(=O)NC2=O	14.3%
Fc1cccc(Cc2noc(CN3CCSCC3)n2)c1	29.1%
COC(=O)[C@@H]1Cc2c([nH]c3ccccc23)C(C)(C)N1C(=O)CCl	3.24%
Cc1ccc(CC(=O)N2CCN(Cc3ccccc3)CC2)cc1	4.07%
CCOC(=O)CNC(=O)CSc1nnc(-c2cccc(OC)c2)n1CC	7.24%
CCCCn1c(C(C)NC(=O)CC)nc2ccccc21 (stereo not drawn)	-21.9%
CCOC(=O)c1cnc2c(ccc3ccccc32)c1NCCO	-26.4%
CCN(CC)CC#CCOC(c1ccccc1)c1ccccc1.Cl	-43.3%

SMILES	hERG current change (%, negative = inhibition) at 10uM
OC1COC(OCC2OC(OCc3ccccc3)C(O)C(O)C2O)C(O)C1O (stereo not drawn)	-11.1%
CNC(=S)N(CCO)Cc1cc2cc3c(cc2[nH]c1=O)OCO3	24%
CC(=O)Nc1ccc(NC(=O)COc2ncnc3ccccc23)cc1	-7.63%
CCCC/C(C)=N\NC(=O)CNS(=O)(=O)c1ccc([N+](=O)[O-])cc1	-2.14%
CCN(CC)CCCN(C(=O)c1ccco1)c1nc(-c2ccc(Cl)cc2)cs1.Cl	-71.2%
COc1ccc(CN2CCN(C(=O)c3ccco3)CC2)cc1OCc1ccccc1	-51.2%
COc1ccc(C)cc1Nc1n[n+](-c2ccccc2)c(-c2c(Cl)cccc2Cl)s1.[Cl-]	-55.9%
O=C(NC1CCCC1)c1cc2nc(-c3ccco3)cc(C(F)(F)F)n2n1	20.1%
Cc1ccccc1-c1nnn(Cc2ccc(F)cc2Cl)n1	10.6%
CCc1ccc2oc(=O)cc(CN3CCN(Cc4ccccc4)CC3)c2c1	-46.3%
Cc1ccc(S(=O)(=O)NCCNC(C)c2ccc(Br)cc2)cc1 (stereo not drawn)	-42.5%
COC(=O)c1ccc(NC(=O)c2ccc3c(c2)C(=O)N(Cc2cccnc2)C3=O)cc1	-23.2%
O=C(C1=C[C@H](C2CC2)C[C@H](OCCCCO)O1)N1CCN(Cc2ccccc2)CC1	-12.5%
CCN(CC(=O)NCc1ccc(Cl)cc1)C(=O)CCOc1ccc(C)cc1	-82.6%
CN1/C(=C/C=C(C#N)C#N)C=Cc2ccccc21	11.5%
CC1(C)Cc2ccccc2-c2nnc(SCC(=O)Nc3ccc4c(c3)OCO4)n21	-63.2%
O=C(Cc1cccc(F)c1F)NC1CCCN(Cc2ccc(Cl)cc2)C1 (stereo not drawn)	-21.7%
CCNC(=S)N1CCN(CCN=CC2=C(O)CC(c3ccco3)CC2=O)CC1 (stereo not drawn)	0.166%
Cl.O=C(OC1CCN(CCCl)CC1)C(c1ccccc1)c1ccccc1	11%
CC(C)c1ccc(NC(=O)CNC(=O)Cn2cnc3ccccc3c2=O)cc1	3.21%
O=C(Cn1c(=O)cnc2ccccc21)Nc1cccc(S(=O)(=O)N2CCCCC2)c1	-50.3%
CNC(=S)SCCOc1ccccc1	-4.52%

SMILES	hERG current change (%, negative = inhibition) at 10uM
COc1cc(-c2nc(S(=O)(=O)c3ccc(Cl)cc3)c(N3CCOCC3)o2)cc(OC)c1OC	-3.17%
CN1CCN(NC(=O)c2cc(S(=O)(=O)Nc3ccc(Cl)cc3)ccc2Cl)CC1.Cl	5.84%
CCC(C)C(=O)Nc1nnc(SCC(=O)Nc2ccccc2F)s1 (stereo not drawn)	10.1%
CCOC(=O)N1CCC(N2Cc3cccc(C(=O)Nc4ccc(CC)cc4)c3C2=O)CC1	-42.6%
Cc1ccc(C2=NS(=O)(=O)N(C)C(C(=O)Nc3cc(C)n(CC(=O)N4CCCCC4)n3)=C2)cc1	10.3%
O=C(CSc1nc2ccccc2c(=O)n1CCC(=O)N1CCN(c2ccccc2)CC1)NCC1CCCO1 (stereo not drawn)	-45.6%
CC(C)(C)NC(=O)/C(=C\c1ccccc1F)NC(=O)c1ccc([N+](=O)[O-])cc1	-35.3%
COc1ccc(OC)c(C2CC(c3ccc(NS(C)(=O)=O)cc3)=NN2C(=O)c2ccccc2)c1 (stereo not drawn)	-67.2%
Cc1cc(OCC(=O)NC2CCN(Cc3ccccc3)CC2)c2c(C)c(C)c(=O)oc2c1	-22.4%
C=CCNC(=S)N1CCN(c2ncc3c(=O)c(C(=O)O)cn(CC)c3n2)CC1	2.8%
Cc1ccc2nc(N(CCN(C)C)C(=O)c3cc(Cl)sc3Cl)sc2c1.Cl	7.55%
COc1ccc(C=O)cc1OS(=O)(=O)c1ccccc1[N+](=O)[O-]	-3.35%
CCc1nc(NCCO)c(C#N)c2c1CCCC2	13.4%
Cc1cccc(Cn2c(N3CCCCC3C)nc3c2c(=O)[nH]c(=O)n3C)c1 (stereo not drawn)	-57%
CCOC(=O)C1CCN(C(=O)CSc2n[nH]c(=O)[nH]c2=O)CC1	7.16%
CNCc1ccccc1OCc1ccccc1F.Cl	-4.37%
OCC[n+]1c2ccccc2nc2ccc(N3CCOCC3)cc21.[O-][Cl+3]([O-])([O-])[O-]	3.86%
O=C(c1cccc(S(=O)(=O)N2CCCCC2)c1)N1CCCCC1	5.7%
COc1ccc(C(=O)COC(=O)Cc2n[nH]c(=O)c3ccccc23)c(OC)c1	16.7%
Cc1ccc(C(=O)c2cc3c(cc2[N+](=O)[O-])OCCO3)cc1	-9.5%
COc1ccccc1CC(=O)Nc1cccc(C(=O)Nc2nccs2)c1	-0.755%
